Compound activity: PubChem BioAssay, National Center for Advancing Translational Sciences (NCATS)
Sampled rows, rich in hits. Any-hit rate of the full collection: about 15%.
SARS PLpro yeast: SARS-CoV PLP inhibition in yeast; Potency, µM (highest dose often 32.9 µM), inactives show at the highest dose activity, positive = growth rescue, most hits filed as activators; actives 0.19% (n = 330,000); AID 485353; S. cerevisiae expressing SARS-CoV PLpro, growth rescue; calls by dose curve; further: potency means the concentration at half of the fitted maximal effect; 0% is about no effect; nearly all actives have a fitted effect of over 55% in size
HCV inhibitor: inhibitors of hepatitis C virus infection; Huh7.5.1 HCVcc-Cre infection, luciferase reporter, 44 h; Potency, µM (top dose mostly 41.8 µM), for inactives: at the top dose activity change, negative = inhibition, hits mostly inhibitors; actives 3.4% (n = 340,000); AID 651820; further: potency means the concentration at half of the fitted maximal effect; on the % scale 0 is the no-effect control and ±100 the full control effect
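Whole-lifecycle infectious HCVcc-Cre system; cells 1,000/well, compound then virus (~0.5 moi) added 4 h after plating, 44 h culture. Luciferase read 15 sec following 15 min substrate incubation, room temp.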
Sm TGR inh: blocks Schistosoma mansoni thioredoxin glutathione reductase; purified TGR, DTNB reduction, TNB absorbance 405 nm; AID 485364; actives 3% (n = 360,000); Potency, µM (doses to about 114 µM), for the others: top-dose activity change, negative = inhibition, most hits filed as inhibitors; further: potency means the concentration at half of the fitted maximal effect; on the % scale 0 is the no-effect control and ±100 the full control effect; nearly all actives have a fitted effect of over 60% in size
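TGR 20 nM + NADPH 100 uM (dispensed conc.), cpd preinc 15 min RT; start with NADPH (500 uM addition) then DTNB (15 mM addition). Kinetic TNB absorbance, 405 nm filter. Four-parameter Hill fit across titration.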
Pf growth 96h: P. falciparum growth inhibition at 96 hours | P. falciparum luciferase reporter growth, 96 h | Potency, µM (titrated, usually from 28.7 µM), for inactives: top-dose activity change, negative = inhibition, most hits filed as inhibitors | actives 6.9% (n = 320,000); further: potency means the concentration at half of the fitted maximal effect; on the % scale 0 is the no-effect control and ±100 the full control effect
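Infected RBCs, 2% Hct / 0.05% parasitemia final; luciferase-reporter P. falciparum; cpd 96 h, 37 C, 5% CO2; luciferase detection reagent; luminescence.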
Pf growth 48h: inhibits P. falciparum growth in the first generation, 48 h. AID 504832. Potency, µM (highest dose often 28.7 µM), for inactives: at the highest dose activity change, negative = inhibition, hits mostly inhibitors. P. falciparum luciferase growth in erythrocytes, 48 h. actives 5.9% (n = 310,000); further: potency means the concentration at half of the fitted maximal effect; on the % scale 0 is the no-effect control and ±100 the full control effect
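First compound was added to culture medium, then infected red cells at 0.1% parasitemia and 2% hematocrit (final). After incubation at 37 C under 5% CO2, luciferase detection reagent was dispensed and light output recorded.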
HCMV inh: human cytomegalovirus inhibition; HFF cells, HCMV-luciferase reporter, 72 h; active compounds read low; activity change, negative = inhibition, % at 57.5 µM; actives 4.5% (n = 410,000); AID 1259415; in the data active means activity change below about -60%; inconclusive means no clear call, values can overlap the other calls; inactive means above about -39%; further: on the % scale 0 is the no-effect control and ±100 the full control effect
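Luciferase read-out from HCMV-luciferase-infected HFFs (MOI 1 PFU/cell) 72 h post infection at 37C; compounds added after 16 h cell attachment; activity normalized between buffer-only basal and Salinomycin (10uM) inhibitor controls.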
An asterisk follows results filed as active; [ ] = another dose, or the depositor's remark. Unless noted, the call rests on the fitted dose curve; in most records, active means well fitted curve in the direction sought with a large enough effect; inconclusive means small, poorly fitted or top-dose-only effect, or another doubt; inactive means no such curve, though single readings can be large; an effect the other way counts as inactive or inconclusive.

How did CC1=CC(C)(C)N(C(=O)Nc2ccccc2)c2ccccc21 do in these assays?
SARS PLpro yeast: -2%; HCV inhibitor: -1%; Sm TGR inh: inconclusive; Pf growth 96h: inconclusive; Pf growth 48h: 81%; HCMV inh: -33

Results for COc1ccc(C(=O)N(CC2CCCO2)C(C(=O)NC2CCCC2)c2ccc(Cl)cc2)cc1OC (centres undefined) ?
SARS PLpro yeast: 5%; HCV inhibitor: 21%; Sm TGR inh: 4%; Pf growth 96h: 6.6µM*; Pf growth 48h: 12µM*; HCMV inh: -7

What do the screens show for `COCCCNC(=O)c1ccc(Cn2c(=O)c3ccccc3n(Cc3ccccc3C#N)c2=O)cc1`?
SARS PLpro yeast: 4%; HCV inhibitor: -4%; Sm TGR inh: -3%; Pf growth 96h: -32%; HCMV inh: 1

What do the screens show for `CC1=CC2OC3CC4OC(=O)C=CC=CC(C(C)O)OCC(O)C5(C)OC5C(=O)OCC2(CC1O)C4(C)C31CO1` (centres undefined)?
HCMV inh: -98*

How did O=C(c1cc(-c2ccc(Cl)cc2)n[nH]1)N1CCN(C(=O)c2ccco2)CC1 do in these assays?
SARS PLpro yeast: 11%; HCV inhibitor: -5%; Sm TGR inh: -2%; Pf growth 96h: inconclusive; Pf growth 48h: 13%; HCMV inh: -12

Results for Cc1ccc(-c2nc3c(c(=O)[nH]c(=O)n3Cc3ccccc3)n2C)o1 ?
SARS PLpro yeast: -4%; HCV inhibitor: 7%; Sm TGR inh: 3.5µM*; Pf growth 96h: 17%; Pf growth 48h: -9%; HCMV inh: inconclusive

How did COc1ccc(/C=C/C(=O)Nc2ccccc2)cc1S(=O)(=O)N1CCOCC1 do in these assays?
SARS PLpro yeast: -1%; HCV inhibitor: inconclusive; Sm TGR inh: 2%; Pf growth 96h: inconclusive; Pf growth 48h: inconclusive; HCMV inh: inconclusive

Results for CCC(C)NC(=O)CSCc1nc(-c2ccc(C)cc2)oc1C (centres undefined) ?
Sm TGR inh: -22%; HCMV inh: -24

How did COc1ccc(CCNC(=O)CS(=O)Cc2nc(-c3cccs3)oc2C)cc1OC (centres undefined) do in these assays?
SARS PLpro yeast: -1%; HCV inhibitor: -38%; Sm TGR inh: 22µM*; Pf growth 96h: 8.3µM*; Pf growth 48h: inconclusive; HCMV inh: 5

How did CC1CCc2cc(F)cc3c(=O)c(C(=O)O)cn1c23 (centres undefined) do in these assays?
SARS PLpro yeast: 0%; HCV inhibitor: 2%[8.37 µM]; Sm TGR inh: 8%; Pf growth 96h: inconclusive; Pf growth 48h: 7%; HCMV inh: -71*

What do the screens show for `COC(=O)COc1ccc(S(=O)(=O)NCc2ccco2)cc1`?
SARS PLpro yeast: -1%; HCV inhibitor: 28%; Sm TGR inh: 35µM*; Pf growth 96h: 3%; Pf growth 48h: -7%; HCMV inh: -12

How did COc1ccc(NS(=O)(=O)c2ccc3nc(COc4ccc(Cl)c(C)c4)[nH]c3c2)cc1 do in these assays?
SARS PLpro yeast: -11%; HCV inhibitor: -21%; Sm TGR inh: 5%; Pf growth 96h: inconclusive; Pf growth 48h: inconclusive; HCMV inh: inconclusive

Results for Cc1ccc(Nc2nc(N/N=C/c3c[nH]c4ccccc34)nc(N3CCOCC3)n2)cc1 ?
SARS PLpro yeast: -72%; HCV inhibitor: inconclusive; Sm TGR inh: -2%; Pf growth 96h: inconclusive; Pf growth 48h: inconclusive; HCMV inh: 3

How did CC(C)(C)c1ccc(C(=O)Nc2onc3c2CCCC3)cc1 do in these assays?
Sm TGR inh: 11%; HCMV inh: -75*

Results for NCC(O)(c1ccc(Cl)cc1)c1ccc(Cl)cc1 ?
SARS PLpro yeast: 0%; HCV inhibitor: inconclusive; Pf growth 96h: 4.7µM*; Pf growth 48h: inconclusive; HCMV inh: 7

What do the screens show for `COc1ccc(-n2c(SCC(=O)Nc3nccs3)nc3sc4c(c3c2=O)CCN(C)C4)cc1`?
SARS PLpro yeast: -5%; HCV inhibitor: -4%; Sm TGR inh: -22%; Pf growth 96h: inconclusive; Pf growth 48h: inconclusive; HCMV inh: -14

What do the screens show for `COc1cc2c(cc1OC)CN(c1ccc3ccccc3n1)CC2`?
SARS PLpro yeast: -21%; HCV inhibitor: 13µM*; Sm TGR inh: -18%; Pf growth 96h: inconclusive; Pf growth 48h: 12µM*; HCMV inh: -5

Results for Cc1cn([C@H]2C[C@H](O)[C@@H](/C=C/C(=O)NCc3ccc4c(c3)OCO4)O2)c(=O)[nH]c1=O ?
HCMV inh: 34

Results for CN1CCN(Cc2nc3ccccc3c(=O)[nH]2)CC1 ?
SARS PLpro yeast: -2%; HCV inhibitor: 13%; Sm TGR inh: 1%; Pf growth 48h: 6%; HCMV inh: 2

Results for COc1ccc(NC(=O)CSc2ccc3nnc(CCNC(=O)c4ccccc4)n3n2)cc1OC ?
SARS PLpro yeast: 0%; HCV inhibitor: 21%; Sm TGR inh: 0%; Pf growth 96h: -11%; Pf growth 48h: 6%; HCMV inh: -21

What do the screens show for `CCN(CC)CCN1C(=O)C(=O)/C(=C(/O)c2ccc(OC)cc2)C1c1ccco1` (centres undefined)?
SARS PLpro yeast: -5%; HCV inhibitor: 32%; Sm TGR inh: 40µM*; Pf growth 96h: 0.93µM*; Pf growth 48h: -6%; HCMV inh: 4

What do the screens show for `CN(C)CCN1C(=O)C(=O)/C(=C(/O)c2ccc3c(c2)OCCO3)C1c1ccccn1` (centres undefined)?
SARS PLpro yeast: 1%; HCV inhibitor: 4%; Sm TGR inh: 34%; Pf growth 96h: 55%; Pf growth 48h: 62%; HCMV inh: 1

What do the screens show for `CC1CCN(C(=O)c2[nH]cnc2C(=O)Nc2ccon2)CC1`?
SARS PLpro yeast: 2%; HCV inhibitor: 2%; Sm TGR inh: 40µM*; Pf growth 96h: 23%; Pf growth 48h: 9%; HCMV inh: 2

What do the screens show for `COC(=O)c1ccc2nc(-c3ccco3)c(Cc3ccccc3)n2c1`?
HCMV inh: 121

What do the screens show for `CN(C(=O)CSc1nc2ccccc2n1CC(=O)N(C)C1CCCCC1)c1ccccc1`?
Sm TGR inh: -2%; HCMV inh: -9

Results for Cc1nc(Nc2cnc(/C=C/c3cc(C(=O)Nc4cccc(C(F)(F)F)c4)ccc3C)cn2)cc(N2CCNCC2)n1 ?
SARS PLpro yeast: 4%; HCV inhibitor: -9%[8.37 µM]; Sm TGR inh: 1%; Pf growth 96h: inconclusive; Pf growth 48h: 0.74µM*

How did Cc1ccc(N=c2c([N+](=O)[O-])nn(-c3ccccc3)n2O)c(C)c1 do in these assays?
SARS PLpro yeast: -5%; HCV inhibitor: inconclusive; Sm TGR inh: 32µM*; Pf growth 48h: inconclusive; HCMV inh: 116
